# Reference: the supplement of paper PMC4466140
# B1: unnamed (peptide)
# chain: FPGKKSPRLPHRNKK
# How the values were obtained:
# Test in all cases: SPOT peptide array binding signal intensity (averaged, normalized) (arbitrary units (background-subtracted, floor 0; scale differs between SH3 domains)); higher = stronger binding of the SH3 domain to the peptide
# AgAbp1 = target: AgAbp1
# Method in brief: (§1)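 GST-SH3 fusions from four yeast species, purified on glutathione Sepharose, were incubated at 10 μg/ml overnight at 4°C on membranes of synthetic 15-mer peptides in which cysteines were replaced with serines. Binding signal is the normalized, background-subtracted spot intensity averaged over replicates, in domain-specific arbitrary units.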
# AgBbc1 = target: AgBbc1
# Method in brief: as §1
# AgBem1-D1 = target: AgBem1-D1
# Method in brief: as §1
# AgBzz1-D1 = target: AgBzz1-D1
# Method in brief: as §1
# AgBzz1-D2 = target: AgBzz1-D2
# Method in brief: as §1
# AgCyk3 = target: AgCyk3
# Method in brief: as §1
# AgFus1 = target: AgFus1
# Method in brief: as §1
# AgHof1 = target: AgHof1
# Method in brief: as §1
# AgHse1 = target: AgHse1
# Method in brief: as §1
# AgLsb1 = target: AgLsb1
# Method in brief: as §1
# AgLsb4 = target: AgLsb4
# Method in brief: as §1
# AgMyo5 = target: AgMyo5
# Method in brief: as §1
# AgNbp2 = target: AgNbp2
# Method in brief: as §1
# AgRvs167 = target: AgRvs167
# Method in brief: as §1
# AgSho1 = target: AgSho1
# Method in brief: as §1
# AgSla1-D1-D2 = target: AgSla1-D1-D2
# Method in brief: as §1
# AgSla1-D3 = target: AgSla1-D3
# Method in brief: as §1
# CaAbp1-D1 = target: CaAbp1-D1
# Method in brief: as §1
# CaAbp1-D2 = target: CaAbp1-D2
# Method in brief: as §1
# CaBbc1 = target: CaBbc1
# Method in brief: as §1
# CaBem1-D1 = target: CaBem1-D1
# Method in brief: as §1
# CaBzz1-D1 = target: CaBzz1-D1
# Method in brief: as §1
# CaBzz1-D2 = target: CaBzz1-D2
# Method in brief: as §1
# CaCyk3 = target: CaCyk3
# Method in brief: as §1
# CaFus1 = target: CaFus1
# Method in brief: as §1
# CaHof1 = target: CaHof1
# Method in brief: as §1
# CaHse1 = target: CaHse1
# Method in brief: as §1
# CaLsb1 = target: CaLsb1
# Method in brief: as §1
# CaLsb4 = target: CaLsb4
# Method in brief: as §1
# CaMyo5 = target: CaMyo5
# Method in brief: as §1
# CaNbp2 = target: CaNbp2
# Method in brief: as §1
# CaRvs167 = target: CaRvs167
# Method in brief: as §1
# CaRvs167-3 = target: CaRvs167-3
# Method in brief: as §1
# CaSho1 = target: CaSho1
# Method in brief: as §1
# CaSla1-D1-D2 = target: CaSla1-D1-D2
# Method in brief: as §1
# CaSla1-D3 = target: CaSla1-D3
# Method in brief: as §1
# ScAbp1 = target: ScAbp1
# Method in brief: as §1
# ScBbc1 = target: ScBbc1
# Method in brief: as §1
# ScBem1-D1 = target: ScBem1-D1
# Method in brief: as §1
# ScBzz1-D1 = target: ScBzz1-D1
# Method in brief: as §1
# ScBzz1-D2 = target: ScBzz1-D2
# Method in brief: as §1
# ScCyk3 = target: ScCyk3
# Method in brief: as §1
# ScFus1 = target: ScFus1
# Method in brief: as §1
# ScHof1 = target: ScHof1
# Method in brief: as §1
# ScHse1 = target: ScHse1
# Method in brief: as §1
# ScLsb1 = target: ScLsb1
# Method in brief: as §1
# ScLsb2 = target: ScLsb2
# Method in brief: as §1
# ScLsb3 = target: ScLsb3
# Method in brief: as §1
# ScLsb4 = target: ScLsb4
# Method in brief: as §1
# ScMyo3 = target: ScMyo3
# Method in brief: as §1
# ScMyo5 = target: ScMyo5
# Method in brief: as §1
# ScNbp2 = target: ScNbp2
# Method in brief: as §1
# ScPex13 = target: ScPex13
# Method in brief: as §1
# ScRvs167 = target: ScRvs167
# Method in brief: as §1
# ScSho1 = target: ScSho1
# Method in brief: as §1
# ScSla1-D1-D2 = target: ScSla1-D1-D2
# Method in brief: as §1
# ScSla1-D3 = target: ScSla1-D3
# Method in brief: as §1
# SpAbp1-D1 = target: SpAbp1-D1
# Method in brief: as §1
# SpBbc1 = target: SpBbc1
# Method in brief: as §1
# SpBzz1-D1 = target: SpBzz1-D1
# Method in brief: as §1
# SpBzz1-D2 = target: SpBzz1-D2
# Method in brief: as §1
# SpCyk3 = target: SpCyk3
# Method in brief: as §1
# SpHof1 = target: SpHof1
# Method in brief: as §1
# SpHof1-2 = target: SpHof1-2
# Method in brief: as §1
# SpHof1-3 = target: SpHof1-3
# Method in brief: as §1
# SpHse1 = target: SpHse1
# Method in brief: as §1
# SpLsb1 = target: SpLsb1
# Method in brief: as §1
# SpLsb4 = target: SpLsb4
# Method in brief: as §1
# SpMyo1 = target: SpMyo1
# Method in brief: as §1
# SpNbp2 = target: SpNbp2
# Method in brief: as §1
# SpPex13 = target: SpPex13
# Method in brief: as §1
# SpRvs167 = target: SpRvs167
# Method in brief: as §1
# SpSla1-D1-D2 = target: SpSla1-D1-D2
# Method in brief: as §1
# SpSla1-D3 = target: SpSla1-D3
# Method in brief: as §1
binder,measurement,setting,value
B1,SPOT peptide array binding signal intensity,AgAbp1,2580
same,SPOT peptide array binding signal intensity,AgBbc1,61.9
same,SPOT peptide array binding signal intensity,AgBem1-D1,47.5
same,SPOT peptide array binding signal intensity,AgBzz1-D1,50
same,SPOT peptide array binding signal intensity,AgBzz1-D2,33.5
same,SPOT peptide array binding signal intensity,AgCyk3,≤ 0
same,SPOT peptide array binding signal intensity,AgFus1,6.5
same,SPOT peptide array binding signal intensity,AgHof1,35.8
same,SPOT peptide array binding signal intensity,AgHse1,82.5
same,SPOT peptide array binding signal intensity,AgLsb1,≤ 0
same,SPOT peptide array binding signal intensity,AgLsb4,1270
same,SPOT peptide array binding signal intensity,AgMyo5,≤ 0
same,SPOT peptide array binding signal intensity,AgNbp2,87.2
same,SPOT peptide array binding signal intensity,AgRvs167,12
same,SPOT peptide array binding signal intensity,AgSho1,33
same,SPOT peptide array binding signal intensity,AgSla1-D1-D2,144
same,SPOT peptide array binding signal intensity,AgSla1-D3,13.5
same,SPOT peptide array binding signal intensity,CaAbp1-D1,2250
same,SPOT peptide array binding signal intensity,CaAbp1-D2,2660
same,SPOT peptide array binding signal intensity,CaBbc1,372
same,SPOT peptide array binding signal intensity,CaBem1-D1,49.8
same,SPOT peptide array binding signal intensity,CaBzz1-D1,167
same,SPOT peptide array binding signal intensity,CaBzz1-D2,126
same,SPOT peptide array binding signal intensity,CaCyk3,4.75
same,SPOT peptide array binding signal intensity,CaFus1,232
same,SPOT peptide array binding signal intensity,CaHof1,≤ 0
same,SPOT peptide array binding signal intensity,CaHse1,5.12
same,SPOT peptide array binding signal intensity,CaLsb1,0.25
same,SPOT peptide array binding signal intensity,CaLsb4,4250
same,SPOT peptide array binding signal intensity,CaMyo5,≤ 0
same,SPOT peptide array binding signal intensity,CaNbp2,216
same,SPOT peptide array binding signal intensity,CaRvs167,247
same,SPOT peptide array binding signal intensity,CaRvs167-3,7.25
same,SPOT peptide array binding signal intensity,CaSho1,152
same,SPOT peptide array binding signal intensity,CaSla1-D1-D2,332
same,SPOT peptide array binding signal intensity,CaSla1-D3,≤ 0
same,SPOT peptide array binding signal intensity,ScAbp1,918
same,SPOT peptide array binding signal intensity,ScBbc1,15.5
same,SPOT peptide array binding signal intensity,ScBem1-D1,7
same,SPOT peptide array binding signal intensity,ScBzz1-D1,9.5
same,SPOT peptide array binding signal intensity,ScBzz1-D2,4.25
same,SPOT peptide array binding signal intensity,ScCyk3,12.5
same,SPOT peptide array binding signal intensity,ScFus1,≤ 0
same,SPOT peptide array binding signal intensity,ScHof1,≤ 0
same,SPOT peptide array binding signal intensity,ScHse1,473
same,SPOT peptide array binding signal intensity,ScLsb1,47.1
same,SPOT peptide array binding signal intensity,ScLsb2,0.5
same,SPOT peptide array binding signal intensity,ScLsb3,3120
same,SPOT peptide array binding signal intensity,ScLsb4,1170
same,SPOT peptide array binding signal intensity,ScMyo3,≤ 0
same,SPOT peptide array binding signal intensity,ScMyo5,≤ 0
same,SPOT peptide array binding signal intensity,ScNbp2,186
same,SPOT peptide array binding signal intensity,ScPex13,393
same,SPOT peptide array binding signal intensity,ScRvs167,714
same,SPOT peptide array binding signal intensity,ScSho1,322
same,SPOT peptide array binding signal intensity,ScSla1-D1-D2,570
same,SPOT peptide array binding signal intensity,ScSla1-D3,5.25
same,SPOT peptide array binding signal intensity,SpAbp1-D1,756
same,SPOT peptide array binding signal intensity,SpBbc1,0.875
same,SPOT peptide array binding signal intensity,SpBzz1-D1,208
same,SPOT peptide array binding signal intensity,SpBzz1-D2,0.125
same,SPOT peptide array binding signal intensity,SpCyk3,1.53e-05
same,SPOT peptide array binding signal intensity,SpHof1,15.2
same,SPOT peptide array binding signal intensity,SpHof1-2,19.8
same,SPOT peptide array binding signal intensity,SpHof1-3,270
same,SPOT peptide array binding signal intensity,SpHse1,142
same,SPOT peptide array binding signal intensity,SpLsb1,17.9
same,SPOT peptide array binding signal intensity,SpLsb4,2700
same,SPOT peptide array binding signal intensity,SpMyo1,4.25
same,SPOT peptide array binding signal intensity,SpNbp2,176
same,SPOT peptide array binding signal intensity,SpPex13,6.5
same,SPOT peptide array binding signal intensity,SpRvs167,833
same,SPOT peptide array binding signal intensity,SpSla1-D1-D2,5
same,SPOT peptide array binding signal intensity,SpSla1-D3,13
